Only a selection was taken, and hits are over-represented in it overall.
TTR transcr act: TTR transcription activation, primary screen; activation, % at 16.7 µM; AID 1117267; SH-SY5Y TTR promoter Gaussia luciferase, luminescence; 100% = recombinant luciferase protein wells; 92,000 compounds, 1.3% hits;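 active = activation above the mean of all tested compounds plus 3 SD, cut at about 9.5% in these data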;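 also: cells exposed to compounds for one day before reading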
TTR inh HuH7: counter-screen for TTR activators: TTR transcription inhibitors in HuH7 cells. shares compounds with TTR transcr act. HuH7 TTR promoter-Gaussia luciferase reporter, luminescence. inhibition, % at 16.7 µM. 1,100 compounds, 4% hits;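 active = average inhibition above the solvent-only control wells' mean plus 3 SD, cut at about 15% in these data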;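 also: inhibitors lower well luminescence so higher value means more inhibition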
TTR up confirm: human TTR transcription activation, confirmation; shares compounds with TTR transcr act; SHSY5Y TTR promoter Gaussia luciferase, luminescence; 100% = purified Lucia enzyme wells, no cells; activation, % at 16.7 µM; 1,100 tested, under 10 active; AID 1117280;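 active = mean activation above a set limit taken from the earlier primary screen, cut at about 11% in these data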
A number is an active result; i = inactive.

SMILES	TTR transcr act	others
CCCCNC(=O)c1cc(S(=O)(=O)N2CCCCC2)oc1C	i
CCC1(C)Cc2ccccc2C(=S)N1 (stereo not given)	9.7	TTR inh HuH7=i;TTR up confirm=i
COc1ccc(C(=O)/C=C2/c3ccccc3CC(C)(C)N2C)cc1OC	i
Cc1ccc(S(=O)(=O)NC[C@@H]2C[C@H](c3ccccc3)ON2S(=O)(=O)c2ccc(C)cc2)cc1	10	TTR inh HuH7=i;TTR up confirm=i
COc1cc(CNC[C@H]2O[C@@H](n3ccc(N)nc3=O)[C@H](O)[C@@H]2O)ccc1OCc1cccc(Cl)c1	i
COC(=O)CSC1=C(C#N)C(c2ccccc2F)CC(=O)N1 (stereo not given)	i
CCc1ccc2c(c1)C(c1ccc([N+](=O)[O-])cc1)=NNC(c1ccc(C)cc1)=N2	i
COC[C@@H]1CCCN1c1cccc2c1S(=O)(=O)N1CC[C@@H](C1)O2	i
N#CCCn1cc(C(N)=O)c(-c2ccc3ccccc3c2)n1	i
O=c1oc2ccccc2c(NCCO)c1[N+](=O)[O-]	i
CCCCCCCCN1C(=O)[C@@H](CC(=O)N2CCN(C(=O)OCC)CC2)C[C@@]2(C(=O)OC)C1=C[C@H](C(C)C)O[C@@H]2C1CC1	i
FC(F)(F)Oc1ccc(Cn2ccc3ccc(-c4ccc5ccn(Cc6ccccc6)c5c4)cc32)cc1	i
COCCNC(=O)C1c2cc(OC)c(OC)cc2C(=O)N(C)C1c1cccnc1 (stereo not given)	i
COC(=O)[C@H]1[C@@H](C)N(CCc2cc(OC)c(OC)c(OC)c2)C(=O)N[C@H]1c1ccccc1	i
Cc1ccc(SCCN2CCN(C)CCC2=O)cc1	i
CCOC(=S)SCC(=O)N1CCc2ccccc2C1C1C(=O)CCCC1=O (stereo not given)	i
Cc1ccccc1C(=O)N1CCC[C@H]1C(=O)N1CCC[C@H]1C(=O)NCc1ccccn1	14	TTR inh HuH7=i;TTR up confirm=i
Nc1ccc(Br)cc1C(=O)O	i
CC1(Cc2ccc(Cl)s2)C(=O)Nc2c(Cl)ccc(Cl)c21 (stereo not given)	i
CCCCNC(=O)C[C@H]1C[C@@]2(C(=O)OC)C(=C[C@H](C(C)C)O[C@@H]2C2CC2)N(Cc2ccc(Cl)cc2Cl)C1=O	i
COc1ccccc1CC(NC(C)=O)C(=O)NC1CCN(C(=O)Nc2ccc(F)cc2)CC1 (stereo not given)	i
CCN(C[C@H]1N[C@@](Cc2ccccc2)(C(=O)OC)[C@H]2C(=O)N(Cc3ccccc3)C(=O)[C@@H]12)C(=O)c1ccccc1	i
COC(=O)[C@]12C[C@H](CC(=O)NCc3ccc(C)o3)C(=O)N(CCc3ccc(OC)c(OC)c3)C1=C[C@H](COCc1ccccc1)O[C@@H]2C	i
CCC(CO)Nc1ccn2nc(-c3ccccc3)cc2n1 (stereo not given)	26	TTR inh HuH7=i;TTR up confirm=i
CCN(CC)C(=O)C1=C(C)N(CCC2=CCCCC2)C(=O)C(CC(=O)NCCCCc2ccccc2)C1 (stereo not given)	i
SMILES	TTR transcr act	others
CCC(C)[C@H](NC(=O)C1COC(O)([C@H](Cc2ccccc2)NC(=O)[C@@H](NC(=O)OCc2ccccc2)C(C)C)CN1C)C(=O)N[C@H](C(=O)OC)C(C)C (stereo not given in full)	i
O=C(N1CCC(n2nc(-c3ccccc3)oc2=O)CC1)C1(c2ccccc2)CCCC1	i
COc1cc(C(=O)N2CCC2(C)C(=O)O)cc(OC)c1OC (stereo not given)	i
Cc1cc(C)cc([C@H]2C[C@]34CN(Cc5ccccc5)S(=O)(=O)[C@H]3C[C@H]2O4)c1	i
CNC(C#Cc1ccccc1)c1ccccc1C(F)(F)F (stereo not given)	i
COc1ccc(C(=O)NCC(=O)OCC(=O)NCCC2=CCCCC2)cc1	i
S=C(c1c[nH]c2ccc(Br)cc12)N1CCOCC1	i
Cc1cc(-c2ccccc2)nc(-c2ccccc2)c1C	19	TTR inh HuH7=i;TTR up confirm=i
COc1ccc(CCNC(=O)c2ccc(-c3ccc([N+](=O)[O-])cc3Cl)o2)cc1OC	i
COC(=O)c1ccc2cn[nH]c2c1	i
CCOC(=O)C1(Cc2ccc(OC)cc2)CCN(C(=O)Cn2cnnn2)CC1	i
COC(=O)CSc1ccccc1C(=O)OC	19	TTR inh HuH7=i;TTR up confirm=i
COC(=O)c1ccc(Sc2ccccc2NS(=O)(=O)c2ccc(OC)cc2)nc1	i
Cc1cc(NC(=O)CCC(=O)N(Cc2ccco2)C2(C(=O)NC3CCCC3)CCCCC2C)no1 (stereo not given)	i
Cc1ccc2sc(-c3ccc(NC(=O)/C=C\C(=O)O)cc3)nc2c1	i
COc1cccc(CN2CCNC(=O)C2CC(=O)NC2CCCCCCC2)c1 (stereo not given)	i
Cn1nnnc1-c1cc(Br)ccc1NC(=O)c1ccccc1	10.4	TTR inh HuH7=i;TTR up confirm=i
C/C(O)=C(/C=NCC(=O)O)C(=O)Nc1nccs1	i
COC(=O)[C@]1(C)CN(C(=O)OC(C)(C)C)C2=C1C(=O)C[C@@](C)(C(=O)OC(C)(C)C)C2	i
O=C1NC(=O)N(C2CCCCC2)CC1Br (stereo not given)	25.0	TTR inh HuH7=i;TTR up confirm=i
O=C(OCC#CCSc1nnc(-c2cccc3ccccc23)o1)c1ccc(OC(F)(F)F)cc1	i
CC(Sc1nncn1C)C(=O)NCc1ccc2c(c1)OCO2 (stereo not given)	i
Cc1cc(C)n(CC2CC(=O)N(c3ccc(Cl)c(Cl)c3)C2=O)n1 (stereo not given)	12	TTR inh HuH7=i;TTR up confirm=i
O=C(Nc1ccc(F)c(C(F)(F)F)c1)Nc1nnc(-c2ccncc2)s1	i
O=C(NCCCn1ccnc1)c1cc(C2CC2)on1	10	TTR inh HuH7=i;TTR up confirm=i
SMILES	TTR transcr act	others
CCC[C@H]1[C@@H](NC(=O)Nc2ccc3c(c2)OCO3)CC[C@@]23CCCN2C(=O)CCC[C@@H]13	i
Cc1nnc(SCCn2c(N3CCCCC3)nc3c2c(=O)[nH]c(=O)n3C)s1	i
C/C(=N\NC(=O)c1nnn(-c2nonc2N)c1CN(C)c1ccccc1)c1cccc(O)c1	i
Cc1csc(SCC(=O)NC23CC4CC(CC(C4)C2)C3)n1	11	TTR inh HuH7=i;TTR up confirm=i
O=C(Cc1ccc(-c2ccccc2)cc1)NCc1ccccc1	i
CC(C)C(=O)Nc1cccc(-c2nc3ncccc3o2)c1	15	TTR inh HuH7=i;TTR up confirm=i
O=C(CSCc1ccc(Cl)cc1)NCc1ccccn1	12	TTR inh HuH7=i;TTR up confirm=i
O=C(N=C1SC2CS(=O)(=O)CC2N1Cc1ccccc1)C1CC1 (stereo not given)	i
CC1=C(C#N)C(NC(=O)c2ccc(C)cc2)(C(F)(F)F)C(=O)N1 (stereo not given)	i
Cn1nc(C(C)(C)C)cc1C(=O)N1CCCCC1c1cc(C(=O)Nc2ccc(F)c(Cl)c2)no1 (stereo not given)	i
O=C(O)c1cccc(N2C(=O)CSC2=S)c1	i
Cc1cc(C)c2c(SC(C)C)nc(N)nc2n1	i
O=C(NCCc1ccccc1)C1CCN(S(=O)(=O)c2cccc3nonc23)CC1	i
CSCc1c(C(=O)Nc2ccc(N3CCOCC3)cc2)oc2ccccc12	14.2	TTR inh HuH7=i;TTR up confirm=i
CC1CCCC(NC(=O)C2CCCN2S(=O)(=O)c2cccc3nsnc23)C1C (stereo not given)	i
CN1C2=N[C@H](c3ccc(Br)cc3)CC(=O)N2/C(=C\c2ccccc2)[C@@H]1c1ccccc1	i
Cc1n[nH]c(C)c1CCCCOc1ccccc1[N+](=O)[O-]	i
Nc1c(C(=O)N2CCOCC2)cnn1Cc1ccccc1	i
Cc1cccc(CSc2nnc(NC(=O)c3ccco3)s2)c1	i

Assay outcomes from PubChem.
